In PubChem BioAssay (EPA / NIEHS):
Activity calls are given as the source filed them. Rule for the calls: active = hit-call score of the fitted dose curve at least 0.9, where 1 is the maximum; inactive = score below 0.9.

Experiments:
[1] = ATG_CRE_CIS: Attagene CIS-FACTORIAL HepG2 Assay for human cAMP Responsive Element (CRE) binding protein 3 (AID 2282926); details: HepG2 CRE cis-reporter, Attagene multiplexed mRNA; actives raise or lower the signal
Summary of the method: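 We dosed HepG2 cells bearing multiple cis-promoter reporter units for 24 h and measured reporter mRNA by RT-PCR with capillary electrophoresis detection. Bidirectional concentration-response fitting used DMSO as negative control.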

[2] = molecular target: CCAAT/enhancer-binding protein beta (Homo sapiens) (UniProt P17676); assay: ATG_C_EBP_CIS: Attagene CIS-FACTORIAL HepG2 Assay for human CCAAT/Enhancer Binding Protein (C/EBP) beta (AID 2282927); details: HepG2 Attagene cis-factorial transcription factor reporter; actives raise or lower the signal
Sequence of CCAAT/enhancer-binding protein beta (Homo sapiens) (P17676 whole entry, looked up): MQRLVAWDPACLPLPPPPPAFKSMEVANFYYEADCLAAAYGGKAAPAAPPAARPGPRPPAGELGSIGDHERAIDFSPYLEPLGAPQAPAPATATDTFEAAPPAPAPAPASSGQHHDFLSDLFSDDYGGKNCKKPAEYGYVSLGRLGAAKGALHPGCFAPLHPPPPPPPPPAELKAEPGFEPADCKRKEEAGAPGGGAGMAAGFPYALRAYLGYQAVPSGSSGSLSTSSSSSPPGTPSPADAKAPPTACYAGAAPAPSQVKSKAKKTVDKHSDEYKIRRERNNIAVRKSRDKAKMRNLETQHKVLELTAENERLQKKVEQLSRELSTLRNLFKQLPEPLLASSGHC
Summary of the method: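 HepG2, transient MRTU transfection, 24 h treatment. RT-PCR plus CE fluorescence; DMSO negative control, bidirectional fit.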

[3] = ATG_CMV_CIS: Attagene CIS-FACTORIAL HepG2 Assay for human CMV (Internal Marker) (AID 2282928); details: HepG2 CMV promoter reporter, transcription factor profiling; actives raise or lower the signal;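 note: endpoint acts as a background internal control marker rather than a target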
Summary of the method: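 After transient transfection of HepG2 with reporter transcription units driven by cis-regulatory promoters, cells receive test chemical for 24 h. Labeled reporter amplicons, digested with HpaI, are sized and quantified by capillary electrophoresis against DMSO.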

[4] = ATG_DR4_LXR_CIS: Attagene CIS-FACTORIAL HepG2 Assay for human Liver X Receptor (LXR), DR4 submotif (AID 2282929); details: HepG2 Attagene DR4 cis-reporter, mRNA transcription; actives raise or lower the signal
Summary of the method: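 HepG2 cells were transiently transfected with multiple cis-regulated reporter units and dosed for 24 hours. The DR4 reporter mRNA was quantified by RT-PCR, 6-FAM labelling and capillary electrophoresis. Bidirectional fits used DMSO as baseline.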

[5] = molecular target: Aryl hydrocarbon receptor (Homo sapiens) (UniProt P35869); assay: ATG_Ahr_CIS: Attagene CIS-FACTORIAL HepG2 Assay for human Aryl Hydrocarbon Receptor (Ahr) (AID 2282930); details: HepG2 AhR cis-factorial reporter transcription; actives raise or lower the signal
Sequence of Aryl hydrocarbon receptor (Homo sapiens) (P35869 whole entry, looked up): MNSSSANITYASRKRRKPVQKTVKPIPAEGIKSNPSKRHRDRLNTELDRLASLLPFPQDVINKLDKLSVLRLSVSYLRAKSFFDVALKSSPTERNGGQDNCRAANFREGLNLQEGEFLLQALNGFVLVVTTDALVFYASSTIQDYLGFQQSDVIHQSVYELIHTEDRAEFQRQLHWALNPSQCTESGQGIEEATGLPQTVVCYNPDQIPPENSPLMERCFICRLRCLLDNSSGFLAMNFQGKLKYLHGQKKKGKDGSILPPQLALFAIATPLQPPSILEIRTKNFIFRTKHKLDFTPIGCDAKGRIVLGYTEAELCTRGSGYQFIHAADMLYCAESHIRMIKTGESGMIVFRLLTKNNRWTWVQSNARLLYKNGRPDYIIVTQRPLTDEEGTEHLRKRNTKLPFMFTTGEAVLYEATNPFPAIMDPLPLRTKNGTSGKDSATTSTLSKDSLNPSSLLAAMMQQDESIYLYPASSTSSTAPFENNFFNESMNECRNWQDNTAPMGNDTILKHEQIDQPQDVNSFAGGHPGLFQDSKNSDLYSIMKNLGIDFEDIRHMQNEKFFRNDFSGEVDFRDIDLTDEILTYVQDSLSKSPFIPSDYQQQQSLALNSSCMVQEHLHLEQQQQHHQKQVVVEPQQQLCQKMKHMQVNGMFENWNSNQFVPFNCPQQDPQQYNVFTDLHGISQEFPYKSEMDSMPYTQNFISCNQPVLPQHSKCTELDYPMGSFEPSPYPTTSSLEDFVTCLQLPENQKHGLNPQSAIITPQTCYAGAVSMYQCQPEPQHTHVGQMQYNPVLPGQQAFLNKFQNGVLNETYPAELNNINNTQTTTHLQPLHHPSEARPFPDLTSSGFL
Summary of the method: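 Endogenous factor activity is tracked through cis-promoter reporter units transfected into HepG2 cells. Transcript levels at 24 h are read by fluorescent RT-PCR and capillary electrophoresis, with activity in either direction scored relative to DMSO.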

[6] = ATG_AP_1_CIS: Attagene CIS-FACTORIAL HepG2 Assay for human Activator Protein 1 (AP-1) (AID 2282931); details: HepG2 Attagene cis-factorial AP-1 reporter mRNA; actives raise or lower the signal
Summary of the method: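 HepG2 cells transiently transfected with cis-element-driven reporter transcription units, dosed for 24 hours. Reporter mRNA measured by RT-PCR, 6-FAM labelling, HpaI digestion and capillary electrophoresis. Bidirectional fitting against DMSO baseline.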

[7] = ATG_AP_2_CIS: Attagene CIS-FACTORIAL HepG2 Assay for human Activator Protein 2 (AP-2) (AID 2282932); details: HepG2 AP-2 cis-reporter, Attagene transcription factor profiling; actives raise or lower the signal
Summary of the method: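 HepG2 cells transiently transfected with cis-element reporter units and exposed for 24 h. Reporter mRNA measured by RT-PCR, FAM labelling, HpaI digestion and capillary electrophoresis. Changes in either direction fitted relative to DMSO.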

[8] = ATG_BRE_CIS: Attagene CIS-FACTORIAL HepG2 Assay for human Bone Morphogenetic Protein (BMP) Response Element (BRE) (AID 2282933); details: HepG2 BMP response element reporter, Attagene transcription factor profiling; actives raise or lower the signal
Summary of the method: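 Read-out: reporter mRNA induction quantified by RT-PCR and capillary electrophoresis after 24 h chemical exposure of transfected HepG2 cells. Endogenous factor activity on the BMP response element; gain or loss fitted against DMSO baseline.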

[9] = molecular target: Retinoic acid receptor alpha (Homo sapiens) (UniProt P10276); assay: ATG_DR5_RAR_CIS: Attagene CIS-FACTORIAL HepG2 Assay for human Retinoic Acid Receptor Alpha (RARE), DR5 submotif (AID 2282934); details: HepG2 Attagene cis-factorial RARE DR5 reporter, mRNA; actives raise or lower the signal
Sequence of Retinoic acid receptor alpha (Homo sapiens) (P10276 whole entry, looked up): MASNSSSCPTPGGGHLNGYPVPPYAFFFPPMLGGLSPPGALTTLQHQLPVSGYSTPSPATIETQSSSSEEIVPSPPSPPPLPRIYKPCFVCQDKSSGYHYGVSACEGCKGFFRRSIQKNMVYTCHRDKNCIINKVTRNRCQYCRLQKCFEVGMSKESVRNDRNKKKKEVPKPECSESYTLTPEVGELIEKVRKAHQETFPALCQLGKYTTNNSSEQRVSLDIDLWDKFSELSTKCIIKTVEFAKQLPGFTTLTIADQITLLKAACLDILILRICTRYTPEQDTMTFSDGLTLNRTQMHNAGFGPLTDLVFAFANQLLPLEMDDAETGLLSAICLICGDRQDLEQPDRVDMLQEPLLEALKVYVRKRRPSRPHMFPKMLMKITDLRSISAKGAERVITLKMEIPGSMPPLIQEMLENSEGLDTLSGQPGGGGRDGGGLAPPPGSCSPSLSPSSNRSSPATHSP
Summary of the method: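 After 24 h of chemical exposure, transiently transfected HepG2 cells were lysed for total RNA; the DR5-regulated reporter transcript was quantified via RT-PCR and capillary electrophoresis, with activity fitted bidirectionally against DMSO.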

[10] = ATG_E_Box_CIS: Attagene CIS-FACTORIAL HepG2 Assay for human Enhancer Box (E-box) (AID 2282936); details: HepG2 E-box cis-reporter transcription, actives raise or lower the signal
Summary of the method: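 HepG2 cells transiently transfected with multiplexed cis-element reporter units, dosed 24 h; reporter mRNA quantified by RT-PCR, 6-FAM labelling, HpaI digestion and capillary electrophoresis. E-box (USF1) signal fitted bidirectionally vs DMSO.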

[11] = ATG_M_61_CIS: Attagene CIS-FACTORIAL HepG2 Assay for M61 Transcription Factor (Internal Marker) (AID 2282937); details: HepG2 Attagene CIS-FACTORIAL M61 internal marker reporter; actives raise or lower the signal
Summary of the method: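 HepG2 cells transiently transfected with multiplexed cis-promoter reporter units reporting endogenous transcription factor activity, measured 24 h after dosing. Reporter mRNA quantified by RT-PCR and capillary electrophoresis; bidirectional fit against DMSO baseline.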

[12] = ATG_EGR_CIS: Attagene CIS-FACTORIAL HepG2 Assay for human Early Growth Response 1 (EGR1) (AID 2282938); details: HepG2 Attagene CIS-FACTORIAL EGR reporter mRNA; actives raise or lower the signal
Summary of the method: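 HepG2 cells transiently transfected with cis-element-driven multiplexed reporter units, dosed for 24 h. EGR1-element reporter mRNA quantified by RT-PCR, 6-FAM labelling, HpaI digestion and capillary electrophoresis; bidirectional fit versus DMSO.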

[13] = ATG_M_19_CIS: Attagene CIS-FACTORIAL HepG2 Assay for M19 Transcription Factor (Internal Marker) (AID 2282939); details: HepG2 Attagene CIS-FACTORIAL M19 internal marker reporter; actives raise or lower the signal
Summary of the method: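 Readout: fluorescent reporter-transcript fragments by capillary electrophoresis after RT-PCR. Human HepG2 liver cells carried transfected MRTU constructs reporting endogenous transcription-factor activity; exposure 24 h. Gain or loss of signal fitted relative to DMSO.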

[14] = ATG_ERE_CIS: Attagene CIS-FACTORIAL HepG2 Assay for Estrogen Response Element (ERE) (AID 2282940); details: HepG2 ERE cis-reporter, Attagene RNA transcript; actives raise or lower the signal
Summary of the method: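 Readout: reporter mRNA induction by RT-PCR, FAM-labelled primer extension, HpaI digestion and capillary electrophoresis, 24 h after dosing transfected HepG2 cells. Endogenous transcription factors act on cis-element-regulated reporters. Gain or loss fitted against DMSO.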

[15] = ATG_Ets_CIS: Attagene CIS-FACTORIAL HepG2 Assay for human Erythroblast Transformation Specific (ETS) (AID 2282941); details: HepG2 ETS cis-reporter transcription, actives raise or lower the signal
Summary of the method: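 Human HepG2 hepatoma cells were transiently transfected with promoter-driven reporter constructs and treated for 24 hours. Reporter transcripts were quantified by RT-PCR with fluorescent primer extension; bidirectional curve fitting used DMSO as reference.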

[16] = molecular target: Hepatocyte nuclear factor 3-beta (Homo sapiens) (UniProt Q9Y261); assay: ATG_FoxA2_CIS: Attagene CIS-FACTORIAL HepG2 Assay for human Forkhead box A2 (FOXA2) (AID 2282942); details: HepG2 cis-reporter transcription factor activity, 24 h; actives raise or lower the signal
Sequence of Hepatocyte nuclear factor 3-beta (Homo sapiens) (Q9Y261 whole entry, looked up): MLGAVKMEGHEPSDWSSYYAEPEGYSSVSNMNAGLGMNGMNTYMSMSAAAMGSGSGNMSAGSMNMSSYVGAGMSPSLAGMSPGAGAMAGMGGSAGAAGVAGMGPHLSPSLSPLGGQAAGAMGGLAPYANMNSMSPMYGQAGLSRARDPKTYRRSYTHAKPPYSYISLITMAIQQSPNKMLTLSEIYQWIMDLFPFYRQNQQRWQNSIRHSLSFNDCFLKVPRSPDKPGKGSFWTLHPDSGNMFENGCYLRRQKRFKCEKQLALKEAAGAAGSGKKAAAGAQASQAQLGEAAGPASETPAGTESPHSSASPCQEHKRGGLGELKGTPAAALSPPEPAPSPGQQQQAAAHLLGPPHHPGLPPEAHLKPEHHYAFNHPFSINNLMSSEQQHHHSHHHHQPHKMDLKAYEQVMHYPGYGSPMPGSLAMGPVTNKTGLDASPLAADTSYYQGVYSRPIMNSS
Summary of the method: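 HepG2 transiently transfected with a multiplexed cis-promoter reporter library read endogenous FOXA2 activity. After 24 h compound exposure, reporter mRNA was quantified by RT-PCR, HpaI digestion and capillary electrophoresis. Bidirectional fit against DMSO.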

[17] = ATG_FoxO_CIS: Attagene CIS-FACTORIAL HepG2 Assay for human Forkhead box O (FoxO) (AID 2282943); details: HepG2 Attagene cis-reporter, FoxO element, mRNA; actives raise or lower the signal
Summary of the method: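 Transfected HepG2 reporter cells exposed to test chemical for 24 h; reporter RNA measured by reverse transcription, PCR and fluorescent capillary electrophoresis; curves fitted for increases and decreases against DMSO.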

[18] = ATG_GATA_CIS: Attagene CIS-FACTORIAL HepG2 Assay for human GATA Binding Protein (AID 2282944); details: HepG2 GATA cis-element reporter, Attagene multiplex mRNA; actives raise or lower the signal
Summary of the method: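 Read-out: fluorescent reporter mRNA fragments resolved by capillary electrophoresis after RT-PCR. Human liver HepG2 cells carried transiently transfected cis-regulated reporter constructs; chemicals incubated 24 h; gain or loss of signal fitted relative to DMSO.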

[19] = ATG_GLI_CIS: Attagene CIS-FACTORIAL HepG2 Assay for human Zinc Finger Protein GLI1 (AID 2282945); details: HepG2, Attagene cis-factorial reporter mRNA, GLI element; actives raise or lower the signal
Summary of the method: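 Transiently transfected HepG2 cells report endogenous transcription factor activity via cis-element-driven reporter units. After 24 h compound exposure, reporter mRNA was measured by RT-PCR with capillary electrophoresis; bidirectional fitting against DMSO baseline.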

[20] = molecular target: Transcription factor E2F1 (Homo sapiens) (UniProt Q01094); assay: ATG_E2F_CIS: Attagene CIS-FACTORIAL HepG2 Assay for human E2F Transcription Factor 1 (AID 2282935); details: HepG2 Attagene cis-reporter, E2F reporter RNA transcripts; actives raise or lower the signal
Sequence of Transcription factor E2F1 (Homo sapiens) (Q01094 whole entry, looked up): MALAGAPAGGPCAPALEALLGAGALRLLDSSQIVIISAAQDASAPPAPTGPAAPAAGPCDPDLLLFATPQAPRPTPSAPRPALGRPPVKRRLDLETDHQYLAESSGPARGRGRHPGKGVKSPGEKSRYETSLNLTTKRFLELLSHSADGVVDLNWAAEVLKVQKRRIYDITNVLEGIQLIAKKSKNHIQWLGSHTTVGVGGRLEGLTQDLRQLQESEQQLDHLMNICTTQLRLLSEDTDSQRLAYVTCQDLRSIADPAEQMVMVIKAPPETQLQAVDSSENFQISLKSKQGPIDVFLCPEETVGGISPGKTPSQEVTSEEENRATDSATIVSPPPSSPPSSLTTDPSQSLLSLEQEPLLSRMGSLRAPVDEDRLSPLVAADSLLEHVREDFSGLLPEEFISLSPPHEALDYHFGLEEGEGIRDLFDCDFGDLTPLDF
Summary of the method: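 Endogenous E2F1 activity read through cis-promoter reporter units transfected into HepG2. After 24 h compound treatment, reporter mRNA measured by RT-PCR, HpaI digestion and capillary electrophoresis. Bidirectional fit versus DMSO.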

CC(=O)Nc1nnc(S(N)(=O)=O)s1
outcome [1]: inactive
outcome [2]: inactive
outcome [3]: inactive
outcome [4]: inactive
outcome [5]: inactive
outcome [6]: inactive
outcome [7]: inactive
outcome [8]: inactive
outcome [9]: inactive
outcome [10]: inactive
outcome [11]: inactive
outcome [12]: inactive
outcome [13]: inactive
outcome [14]: inactive
outcome [15]: inactive
outcome [16]: inactive
outcome [17]: inactive
outcome [18]: inactive
outcome [19]: inactive

O=CN1CCCCC1
outcome [1]: inactive
outcome [2]: inactive
outcome [3]: inactive
outcome [4]: inactive
outcome [5]: inactive
outcome [6]: inactive
outcome [7]: inactive
outcome [8]: inactive
outcome [9]: inactive
outcome [20]: inactive
outcome [10]: inactive
outcome [12]: inactive
outcome [13]: inactive
outcome [14]: inactive
outcome [15]: inactive
outcome [16]: inactive
outcome [17]: inactive
outcome [18]: inactive
outcome [19]: inactive

O=C(O)CC(C(=O)O)C(CC(=O)O)C(=O)O (configuration not stated)
outcome [1]: inactive
outcome [2]: inactive
outcome [3]: inactive
outcome [4]: inactive
outcome [5]: inactive
outcome [6]: inactive
outcome [7]: inactive
outcome [8]: inactive
outcome [9]: inactive
outcome [10]: inactive
outcome [11]: inactive
outcome [12]: inactive
outcome [13]: inactive
outcome [14]: inactive
outcome [15]: inactive
outcome [16]: inactive
outcome [17]: inactive
outcome [18]: inactive
outcome [19]: inactive

Cc1cc(C)c(C)c(C)c1
outcome [1]: inactive
outcome [2]: inactive
outcome [3]: inactive
outcome [4]: inactive
outcome [5]: inactive
outcome [6]: inactive
outcome [7]: inactive
outcome [8]: inactive
outcome [9]: inactive
outcome [10]: inactive
outcome [11]: inactive
outcome [12]: inactive
outcome [13]: inactive
outcome [14]: inactive
outcome [15]: inactive
outcome [16]: inactive
outcome [17]: inactive
outcome [18]: inactive
outcome [19]: inactive

O=C1CC2CC1C1CCCC21 (configuration not stated)
outcome [1]: inactive
outcome [2]: inactive
outcome [3]: inactive
outcome [4]: inactive
outcome [5]: inactive
outcome [6]: inactive
outcome [7]: inactive
outcome [8]: inactive
outcome [9]: inactive
outcome [20]: inactive
outcome [10]: inactive
outcome [12]: inactive
outcome [13]: inactive
AC50 [14]: 19.8 µM (active)
outcome [15]: inactive
outcome [16]: inactive
outcome [17]: inactive
outcome [18]: inactive
outcome [19]: inactive

CC(=O)c1ccc2c(c1)CCCC2
outcome [1]: inactive
outcome [2]: inactive
outcome [3]: inactive
outcome [4]: inactive
outcome [5]: inactive
outcome [6]: inactive
outcome [7]: inactive
outcome [8]: inactive
outcome [9]: inactive
outcome [20]: inactive
outcome [10]: inactive
outcome [12]: inactive
outcome [13]: inactive
outcome [14]: inactive
outcome [15]: inactive
outcome [16]: inactive
outcome [17]: inactive
outcome [19]: inactive

NC(=O)c1ccccc1O
outcome [1]: inactive
outcome [2]: inactive
outcome [3]: inactive
outcome [4]: inactive
outcome [5]: inactive
outcome [6]: inactive
outcome [7]: inactive
outcome [8]: inactive
outcome [9]: inactive
outcome [10]: inactive
outcome [11]: inactive
outcome [12]: inactive
outcome [13]: inactive
outcome [14]: inactive
outcome [15]: inactive
outcome [16]: inactive
outcome [17]: inactive
outcome [18]: inactive
outcome [19]: inactive
